# Data as given in PubChem BioAssay (NCATS).
# Results filed as inconclusive are left out. Calls of active or inactive are those of the source. The call rests on the fitted dose curve; in most records, active means well fitted inhibition curve with a large enough effect; inconclusive means small, poorly fitted or top-dose-only effect; inactive means flat fitted curve, though single readings scatter.
# Target: Calcium and integrin-binding protein 1 (Homo sapiens) (UniProt Q99828)
# Experiment: Primary qHTS for Identification of Calcium Integrin Binding Protein 1 (CIB1) Competitor (AID 1508620); further: top concentration of the series differs between compounds
# Conditions: CIB1-GST / FITC-alphaIIb peptide fluorescence polarization; series mostly up to 57.7 µM; activity change, negative = inhibition: at the top concentration
# Method in brief: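 Fluorescence polarization competition: GST-tagged CIB1 (1 uM final) preincubated with compound 15 min at room temperature, then FITC-labelled alphaIIb peptide (100 nM final) added. After 15 min at room temperature, polarization read at Ex 480/Em 540.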
# On the % scale 0 is the no-effect control and ±100 the full control effect.
# Chain of Calcium and integrin-binding protein 1 (Homo sapiens) (Q99828 whole entry, looked up): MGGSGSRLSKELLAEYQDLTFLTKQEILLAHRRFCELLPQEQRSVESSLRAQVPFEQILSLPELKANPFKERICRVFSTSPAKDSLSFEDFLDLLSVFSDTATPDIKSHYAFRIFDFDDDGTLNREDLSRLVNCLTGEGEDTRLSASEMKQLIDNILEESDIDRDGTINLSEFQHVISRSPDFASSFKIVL
Compound,"activity change, negative = inhibition",Potency
CC(N[C@H]1CCCC[C@H]1NC(=O)c1ccc(Cl)cc1)c1cccc2ccccc12 (some centres undefined),-2.91% (inactive),
Oc1cc2c(cc1O)C1c3ccc(O)c(O)c3OCC1(O)C2 (centres undefined),1.42% (inactive),
CCN(CC)CCCCNc1ncc2c(n1)N(C)C(=O)N(c1c(Cl)c(OC)cc(OC)c1Cl)C2,-0.515% (inactive),
Oc1ccc([C@@H]2Oc3ccc(O)cc3[C@@H]3CCC[C@@H]32)cc1,,inactive
CN(C)c1ccc(C(=O)NCCCCCCC(=O)NO)cc1,-1.53% (inactive),
NC(=NCCCCCCN=C(N)N=C(N)Nc1ccc(Cl)cc1)N=C(N)Nc1ccc(Cl)cc1,-0.468% (inactive),
CNC(=O)Nc1ccc(-c2nc(N3CC4CCC(C3)O4)c3cnn(C4CCC5(CC4)OCCO5)c3n2)cc1,-0.247% (inactive),
Cn1cc(-c2cnn3c(N)c(Br)c([C@H]4CCCNC4)nc23)cn1,-1.29% (inactive),
CCc1ccc(C(=O)Nc2cc(CN3CCN(C)CC3)cc(C(F)(F)F)c2)cc1C#Cc1cnc2ccnn2c1,,inactive
